# Reference: the supplement of paper PMC11732987, “Enantioselective OTUD7B fragment discovery through chemoproteomics screening and high-throughput optimisation” (Communications Chemistry, 2025)
# Values without a mark were called inactive.
# Columns and labels:
# Experiment in all cases: log2 ratio of Biotin-Ahx-Ub-VS probe labelling (compound/DMSO); higher = less target engagement, active = hit call of the paper (q ≤ 0.05, log2 ratio ≤ -1)
# Conditions in all cases: treatment time: 3 h
# [1] = compound: CCC1N(CCc2sccc12)C(=O)CCl
# Method in brief: (§1)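 Compound at 50 or 200 µM, or DMSO, was applied for 3 h in triplicate to HEK293T lysate (495 µg per sample, Tris/CHAPS/IGEPAL buffer with protease inhibitors), after which Biotin-Ahx-Ub-VS was added at 0.5 µM final for 1 h. The labelled DUBs were pulled down with NeutrAvidin, digested with LysC and trypsin, and run by diaPASEF LC-MS/MS. Ratios are averaged base-two logs of compound over DMSO from median-normalised label-free quantities by unpaired t-test, counting only proteins with at least 2 unique peptides.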
# [2] = compound: CN1c2ccccc2C(CS1(=O)=O)NC(=O)CCl
# Method in brief: as §1
# [3] = compound: Cl.ClCC(=O)N1CCc2ncncc2C1
# Method in brief: as §1
# [4] = compound: Cl.Cn1ncc2C(CCCc12)NC(=O)CCl
# Method in brief: as §1
# [5] = compound: ClCC(=O)NC1CCOc2ccccc12
# Method in brief: as §1
# [6] = compound: ClCC(=O)NC1CCCc2ccccc12
# Method in brief: (§2)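 Spectronaut label-free, global-median-normalised protein quantities underlie these values, which are average ratios of compound to vehicle from an unpaired t-test. They are reported as log2 and include only proteins identified by two or more unique peptides. Samples of HEK293T lysate (495 µg) were treated in triplicate with a compound concentration series or vehicle for 3 h, then labelled with Biotin-Ahx-Ub-VS at 0.5 µM final for 1 h before NeutrAvidin enrichment, LysC and trypsin digestion, and diaPASEF LC-MS/MS.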
# [7] = compound: ClCC(=O)N[C@@H]1CCCc2ccccc12
# Method in brief: as §2
# [8] = compound: ClCC(=O)N[C@H]1CCCc2ccccc12
# Method in brief: as §2
# [9] = compound: CCC1N(CCc2cc(OC)c(Cl)cc12)C(=O)CCl
# Method in brief: as §1
# [10] = compound: CCCC1N(CCc2cc(OC)c(OC)cc12)C(=O)CCl
# Method in brief: as §1
# Chain of UniProt Q6GQQ9 (Q6GQQ9 whole entry): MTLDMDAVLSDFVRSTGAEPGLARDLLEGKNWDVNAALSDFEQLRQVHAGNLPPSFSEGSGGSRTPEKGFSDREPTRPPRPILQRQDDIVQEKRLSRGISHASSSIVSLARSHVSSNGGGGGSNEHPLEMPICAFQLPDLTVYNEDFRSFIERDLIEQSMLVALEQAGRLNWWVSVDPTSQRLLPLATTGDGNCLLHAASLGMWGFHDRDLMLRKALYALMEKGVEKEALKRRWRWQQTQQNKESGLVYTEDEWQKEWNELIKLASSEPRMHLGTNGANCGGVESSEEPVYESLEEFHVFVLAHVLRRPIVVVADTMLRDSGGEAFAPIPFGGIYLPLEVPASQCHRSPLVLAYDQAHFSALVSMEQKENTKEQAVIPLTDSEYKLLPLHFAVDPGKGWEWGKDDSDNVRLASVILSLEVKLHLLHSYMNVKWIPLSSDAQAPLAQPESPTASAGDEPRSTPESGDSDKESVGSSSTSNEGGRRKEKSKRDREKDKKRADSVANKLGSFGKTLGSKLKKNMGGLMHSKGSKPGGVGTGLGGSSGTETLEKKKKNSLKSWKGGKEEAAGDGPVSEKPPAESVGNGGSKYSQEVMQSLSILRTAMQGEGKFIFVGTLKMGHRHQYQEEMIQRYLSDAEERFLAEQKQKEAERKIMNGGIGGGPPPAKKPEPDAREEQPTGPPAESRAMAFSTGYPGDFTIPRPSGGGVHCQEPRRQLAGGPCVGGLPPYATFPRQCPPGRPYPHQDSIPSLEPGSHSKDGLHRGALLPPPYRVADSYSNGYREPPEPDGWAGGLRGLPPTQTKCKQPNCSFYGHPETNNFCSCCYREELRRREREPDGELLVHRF
# Chain of UniProt O00487 (O00487 whole entry): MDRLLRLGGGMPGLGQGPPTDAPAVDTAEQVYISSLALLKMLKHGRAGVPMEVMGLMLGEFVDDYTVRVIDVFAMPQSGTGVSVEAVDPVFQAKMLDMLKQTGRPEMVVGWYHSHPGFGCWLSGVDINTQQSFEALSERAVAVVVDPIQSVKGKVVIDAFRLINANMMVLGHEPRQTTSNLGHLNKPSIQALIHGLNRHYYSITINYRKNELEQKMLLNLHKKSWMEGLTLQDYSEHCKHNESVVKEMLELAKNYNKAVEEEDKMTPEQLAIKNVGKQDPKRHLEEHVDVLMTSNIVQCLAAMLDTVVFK
target,measurement,setting,value
OTUD7B (UniProt Q6GQQ9),log2 ratio of Biotin-Ahx-Ub-VS probe labelling,[1]; compound concentration: 50uM,-0.4
same,log2 ratio of Biotin-Ahx-Ub-VS probe labelling,[1]; compound concentration: 200uM,-0.926
same,log2 ratio of Biotin-Ahx-Ub-VS probe labelling,[2]; compound concentration: 50uM,-1.97 (active)
same,log2 ratio of Biotin-Ahx-Ub-VS probe labelling,[2]; compound concentration: 200uM,-4.51 (active)
same,log2 ratio of Biotin-Ahx-Ub-VS probe labelling,[3]; compound concentration: 50uM,-0.537
same,log2 ratio of Biotin-Ahx-Ub-VS probe labelling,[3]; compound concentration: 200uM,-1.65 (active)
same,log2 ratio of Biotin-Ahx-Ub-VS probe labelling,[4]; compound concentration: 50uM,-4.9 (active)
same,log2 ratio of Biotin-Ahx-Ub-VS probe labelling,[4]; compound concentration: 200uM,-5.48 (active)
same,log2 ratio of Biotin-Ahx-Ub-VS probe labelling,[5]; compound concentration: 50uM,-2.66 (active)
same,log2 ratio of Biotin-Ahx-Ub-VS probe labelling,[5]; compound concentration: 200uM,-4.52 (active)
same,log2 ratio of Biotin-Ahx-Ub-VS probe labelling,[6]; compound concentration: 0.78uM,-0.175
same,log2 ratio of Biotin-Ahx-Ub-VS probe labelling,[6]; compound concentration: 1.56uM,-0.207
same,log2 ratio of Biotin-Ahx-Ub-VS probe labelling,[6]; compound concentration: 3.13uM,-0.537
same,log2 ratio of Biotin-Ahx-Ub-VS probe labelling,[6]; compound concentration: 6.25uM,-0.893
same,log2 ratio of Biotin-Ahx-Ub-VS probe labelling,[6]; compound concentration: 12.5uM,-1.66 (active)
same,log2 ratio of Biotin-Ahx-Ub-VS probe labelling,[6]; compound concentration: 25uM,-2.4 (active)
same,log2 ratio of Biotin-Ahx-Ub-VS probe labelling,[6]; compound concentration: 50uM,-3.12 (active)
same,log2 ratio of Biotin-Ahx-Ub-VS probe labelling,[6]; compound concentration: 100uM,-3.17 (active)
same,log2 ratio of Biotin-Ahx-Ub-VS probe labelling,[6]; compound concentration: 200uM,-3.5 (active)
same,log2 ratio of Biotin-Ahx-Ub-VS probe labelling,[7]; compound concentration: 0.78uM,-0.133
same,log2 ratio of Biotin-Ahx-Ub-VS probe labelling,[7]; compound concentration: 1.56uM,-0.0966
same,log2 ratio of Biotin-Ahx-Ub-VS probe labelling,[7]; compound concentration: 3.13uM,-0.116
same,log2 ratio of Biotin-Ahx-Ub-VS probe labelling,[7]; compound concentration: 6.25uM,-0.27
same,log2 ratio of Biotin-Ahx-Ub-VS probe labelling,[7]; compound concentration: 12.5uM,-0.226
same,log2 ratio of Biotin-Ahx-Ub-VS probe labelling,[7]; compound concentration: 25uM,-0.495
same,log2 ratio of Biotin-Ahx-Ub-VS probe labelling,[7]; compound concentration: 50uM,-1.03 (active)
same,log2 ratio of Biotin-Ahx-Ub-VS probe labelling,[7]; compound concentration: 100uM,-1.55 (active)
same,log2 ratio of Biotin-Ahx-Ub-VS probe labelling,[7]; compound concentration: 200uM,-2.65 (active)
same,log2 ratio of Biotin-Ahx-Ub-VS probe labelling,[8]; compound concentration: 0.78uM,-0.224
same,log2 ratio of Biotin-Ahx-Ub-VS probe labelling,[8]; compound concentration: 1.56uM,-0.562
same,log2 ratio of Biotin-Ahx-Ub-VS probe labelling,[8]; compound concentration: 3.13uM,-0.851
same,log2 ratio of Biotin-Ahx-Ub-VS probe labelling,[8]; compound concentration: 6.25uM,-1.39 (active)
same,log2 ratio of Biotin-Ahx-Ub-VS probe labelling,[8]; compound concentration: 12.5uM,-2.2 (active)
same,log2 ratio of Biotin-Ahx-Ub-VS probe labelling,[8]; compound concentration: 25uM,-3.03 (active)
same,log2 ratio of Biotin-Ahx-Ub-VS probe labelling,[8]; compound concentration: 50uM,-3.18 (active)
same,log2 ratio of Biotin-Ahx-Ub-VS probe labelling,[8]; compound concentration: 100uM,-3.43 (active)
same,log2 ratio of Biotin-Ahx-Ub-VS probe labelling,[8]; compound concentration: 200uM,-3.45 (active)
same,log2 ratio of Biotin-Ahx-Ub-VS probe labelling,[9]; compound concentration: 50uM,-0.0276
same,log2 ratio of Biotin-Ahx-Ub-VS probe labelling,[9]; compound concentration: 200uM,-0.501
same,log2 ratio of Biotin-Ahx-Ub-VS probe labelling,[10]; compound concentration: 50uM,-0.433
same,log2 ratio of Biotin-Ahx-Ub-VS probe labelling,[10]; compound concentration: 200uM,-0.824
UniProt O00487,log2 ratio of Biotin-Ahx-Ub-VS probe labelling,[1]; compound concentration: 50uM,-0.193
same,log2 ratio of Biotin-Ahx-Ub-VS probe labelling,[1]; compound concentration: 200uM,-0.218
same,log2 ratio of Biotin-Ahx-Ub-VS probe labelling,[2]; compound concentration: 50uM,-0.0425
same,log2 ratio of Biotin-Ahx-Ub-VS probe labelling,[2]; compound concentration: 200uM,-0.0779
same,log2 ratio of Biotin-Ahx-Ub-VS probe labelling,[3]; compound concentration: 50uM,0.107
same,log2 ratio of Biotin-Ahx-Ub-VS probe labelling,[3]; compound concentration: 200uM,-0.106
same,log2 ratio of Biotin-Ahx-Ub-VS probe labelling,[4]; compound concentration: 50uM,-0.124
same,log2 ratio of Biotin-Ahx-Ub-VS probe labelling,[4]; compound concentration: 200uM,-0.336
same,log2 ratio of Biotin-Ahx-Ub-VS probe labelling,[5]; compound concentration: 50uM,0.217
same,log2 ratio of Biotin-Ahx-Ub-VS probe labelling,[5]; compound concentration: 200uM,-0.351
same,log2 ratio of Biotin-Ahx-Ub-VS probe labelling,[6]; compound concentration: 0.78uM,-0.644
same,log2 ratio of Biotin-Ahx-Ub-VS probe labelling,[6]; compound concentration: 1.56uM,-0.964
same,log2 ratio of Biotin-Ahx-Ub-VS probe labelling,[6]; compound concentration: 3.13uM,-0.768
same,log2 ratio of Biotin-Ahx-Ub-VS probe labelling,[6]; compound concentration: 6.25uM,-0.916
same,log2 ratio of Biotin-Ahx-Ub-VS probe labelling,[6]; compound concentration: 12.5uM,-0.0532
same,log2 ratio of Biotin-Ahx-Ub-VS probe labelling,[6]; compound concentration: 25uM,-1.08
same,log2 ratio of Biotin-Ahx-Ub-VS probe labelling,[6]; compound concentration: 50uM,-1.09
same,log2 ratio of Biotin-Ahx-Ub-VS probe labelling,[6]; compound concentration: 100uM,-0.828
same,log2 ratio of Biotin-Ahx-Ub-VS probe labelling,[6]; compound concentration: 200uM,-0.122
same,log2 ratio of Biotin-Ahx-Ub-VS probe labelling,[7]; compound concentration: 0.78uM,-0.274
same,log2 ratio of Biotin-Ahx-Ub-VS probe labelling,[7]; compound concentration: 1.56uM,-0.457
same,log2 ratio of Biotin-Ahx-Ub-VS probe labelling,[7]; compound concentration: 3.13uM,-0.399
same,log2 ratio of Biotin-Ahx-Ub-VS probe labelling,[7]; compound concentration: 6.25uM,-0.508
same,log2 ratio of Biotin-Ahx-Ub-VS probe labelling,[7]; compound concentration: 12.5uM,-0.515
same,log2 ratio of Biotin-Ahx-Ub-VS probe labelling,[7]; compound concentration: 25uM,-0.563
same,log2 ratio of Biotin-Ahx-Ub-VS probe labelling,[7]; compound concentration: 50uM,-0.92
same,log2 ratio of Biotin-Ahx-Ub-VS probe labelling,[7]; compound concentration: 100uM,0.108
same,log2 ratio of Biotin-Ahx-Ub-VS probe labelling,[7]; compound concentration: 200uM,-0.319
same,log2 ratio of Biotin-Ahx-Ub-VS probe labelling,[8]; compound concentration: 0.78uM,-0.768
same,log2 ratio of Biotin-Ahx-Ub-VS probe labelling,[8]; compound concentration: 1.56uM,-0.631
same,log2 ratio of Biotin-Ahx-Ub-VS probe labelling,[8]; compound concentration: 3.13uM,-0.859
same,log2 ratio of Biotin-Ahx-Ub-VS probe labelling,[8]; compound concentration: 6.25uM,-0.646
same,log2 ratio of Biotin-Ahx-Ub-VS probe labelling,[8]; compound concentration: 12.5uM,0.00923
same,log2 ratio of Biotin-Ahx-Ub-VS probe labelling,[8]; compound concentration: 25uM,-0.657
same,log2 ratio of Biotin-Ahx-Ub-VS probe labelling,[8]; compound concentration: 50uM,-0.0791
same,log2 ratio of Biotin-Ahx-Ub-VS probe labelling,[8]; compound concentration: 100uM,-0.905
same,log2 ratio of Biotin-Ahx-Ub-VS probe labelling,[8]; compound concentration: 200uM,-0.369
same,log2 ratio of Biotin-Ahx-Ub-VS probe labelling,[9]; compound concentration: 50uM,0.0571
same,log2 ratio of Biotin-Ahx-Ub-VS probe labelling,[9]; compound concentration: 200uM,0.132
same,log2 ratio of Biotin-Ahx-Ub-VS probe labelling,[10]; compound concentration: 50uM,0.000271
same,log2 ratio of Biotin-Ahx-Ub-VS probe labelling,[10]; compound concentration: 200uM,-0.108
